{"source": "the supplement of paper PMC3334620", "note": "Whole data set: some 33,000 sequences, median “E-score (-0.5 to 0.5)” near -0.054, cut for the highest 2% near 0.39. What follows is part of a selection rich in the highest values, with near analogues and random picks from the rest."}
{"biological_target": "Ylr278c (UniProt Q05854)", "sequence (Q05854 whole entry, the tested form may be a part)": "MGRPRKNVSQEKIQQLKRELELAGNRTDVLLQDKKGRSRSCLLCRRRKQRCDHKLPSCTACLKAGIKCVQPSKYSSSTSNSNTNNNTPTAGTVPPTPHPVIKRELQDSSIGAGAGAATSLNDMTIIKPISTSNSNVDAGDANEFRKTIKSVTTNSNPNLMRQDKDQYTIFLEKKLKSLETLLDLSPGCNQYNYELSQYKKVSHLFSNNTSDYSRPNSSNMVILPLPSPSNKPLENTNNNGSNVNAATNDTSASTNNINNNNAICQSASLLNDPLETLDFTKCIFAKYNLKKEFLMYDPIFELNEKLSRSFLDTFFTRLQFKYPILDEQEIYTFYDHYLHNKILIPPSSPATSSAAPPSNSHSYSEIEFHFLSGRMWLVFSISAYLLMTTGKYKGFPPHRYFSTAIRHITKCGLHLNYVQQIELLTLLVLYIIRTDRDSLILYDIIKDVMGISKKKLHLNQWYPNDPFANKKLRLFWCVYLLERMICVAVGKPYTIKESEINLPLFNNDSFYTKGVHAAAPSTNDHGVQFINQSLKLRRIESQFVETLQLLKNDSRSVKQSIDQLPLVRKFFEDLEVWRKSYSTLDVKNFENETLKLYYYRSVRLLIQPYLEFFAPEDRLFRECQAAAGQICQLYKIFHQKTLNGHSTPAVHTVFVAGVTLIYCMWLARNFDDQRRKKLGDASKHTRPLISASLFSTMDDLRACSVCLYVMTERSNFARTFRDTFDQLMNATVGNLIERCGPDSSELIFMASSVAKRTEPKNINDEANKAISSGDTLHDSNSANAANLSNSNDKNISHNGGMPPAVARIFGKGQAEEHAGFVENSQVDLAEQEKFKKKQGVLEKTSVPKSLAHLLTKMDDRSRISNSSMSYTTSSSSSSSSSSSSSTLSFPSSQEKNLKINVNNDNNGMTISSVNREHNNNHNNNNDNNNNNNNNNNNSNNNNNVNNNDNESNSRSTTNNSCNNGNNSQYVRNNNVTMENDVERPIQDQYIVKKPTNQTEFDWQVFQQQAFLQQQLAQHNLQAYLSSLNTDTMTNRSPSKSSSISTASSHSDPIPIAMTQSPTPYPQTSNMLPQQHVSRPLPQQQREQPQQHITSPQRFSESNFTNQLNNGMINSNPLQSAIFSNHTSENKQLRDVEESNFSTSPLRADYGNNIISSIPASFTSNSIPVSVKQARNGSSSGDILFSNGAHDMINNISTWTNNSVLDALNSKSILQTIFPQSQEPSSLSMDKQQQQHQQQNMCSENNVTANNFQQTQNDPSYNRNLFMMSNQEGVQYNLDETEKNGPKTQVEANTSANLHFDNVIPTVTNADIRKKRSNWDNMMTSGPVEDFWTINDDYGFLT", "experiment": "PBM E-score (8-mer binding enrichment) (E-score (-0.5 to 0.5)); higher = stronger / more preferred TF binding", "settings": "protein concentration: 200 nM; construct: GST-DNA-binding domain", "experimental": "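Universal 'all 10-mer' protein binding microarrays (Agilent AMADID 015681) probed with GST-tagged S. cerevisiae TFs (full-length or DBD) made by in vitro transcription/translation (PURExpress), about 100-200 nM. Bound TF was detected with fluorescent anti-GST. Each ungapped 8-mer (which stands for itself and its reverse complement) is scored by the PBM enrichment score (E-score), a modified Wilcoxon-Mann-Whitney statistic from -0.5 to +0.5, computed with the Universal PBM Analysis Suite. Scale: above 0.35 generally sequence-specific binding.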"}
{"sequence": "CTGGTTGC", "PBM E-score": 0.123}
{"sequence": "CGGACCCG", "PBM E-score": 0.394}
{"sequence": "CATCACGC", "PBM E-score": 0.0744}
{"sequence": "CGGAACTC", "PBM E-score": 0.409}
{"sequence": "AACCCGGT", "PBM E-score": 0.304}
{"sequence": "AACGGAAG", "PBM E-score": 0.0937}
{"sequence": "CGGAGACA", "PBM E-score": 0.39}
{"sequence": "CCCTTAGA", "PBM E-score": -0.393}
{"sequence": "ATCTGACG", "PBM E-score": -0.134}
{"sequence": "TGGAACAA", "PBM E-score": -0.206}
{"sequence": "CCGTTGAG", "PBM E-score": 0.0643}
{"sequence": "ACTCCGAA", "PBM E-score": 0.484}
{"sequence": "CAGAATCG", "PBM E-score": 0.00258}
{"sequence": "GCCTCCGC", "PBM E-score": 0.361}
{"sequence": "GCCGATGA", "PBM E-score": 0.298}
{"sequence": "CAAGTCCA", "PBM E-score": -0.118}
{"sequence": "GGCGCACA", "PBM E-score": 0.145}
{"sequence": "ACCCTTAT", "PBM E-score": -0.098}
{"sequence": "ACGCCGCC", "PBM E-score": 0.279}
{"sequence": "AAAAAGAG", "PBM E-score": -0.21}
{"sequence": "GATTCTAC", "PBM E-score": 0.107}
{"sequence": "CCTTGAAC", "PBM E-score": -0.189}
{"sequence": "CTCTTCTC", "PBM E-score": -0.106}
{"sequence": "CACGGACC", "PBM E-score": 0.282}
{"sequence": "ACACGGAT", "PBM E-score": 0.199}
{"sequence": "ATCCGCCC", "PBM E-score": 0.291}
{"sequence": "TAGCATAA", "PBM E-score": -0.111}
{"sequence": "AGGGCCCG", "PBM E-score": 0.152}
{"sequence": "GAGGAGCC", "PBM E-score": -0.0931}
{"sequence": "GATCCGTA", "PBM E-score": 0.158}
{"sequence": "CAACTGCC", "PBM E-score": -0.00091}
{"sequence": "CTTTCGGA", "PBM E-score": 0.451}
{"sequence": "TCCTTGAA", "PBM E-score": -0.227}
{"sequence": "AGGCTTAA", "PBM E-score": -0.00203}
{"sequence": "AATCTCCC", "PBM E-score": 0.0563}
{"sequence": "TTCCGAAA", "PBM E-score": 0.43}
{"sequence": "GGGGGCCA", "PBM E-score": -0.0264}
{"sequence": "ACCCCGGG", "PBM E-score": 0.404}
{"sequence": "CGGTCCGC", "PBM E-score": 0.38}
{"sequence": "GACGGAGA", "PBM E-score": 0.453}
{"sequence": "TAAGTATA", "PBM E-score": -0.0135}
{"sequence": "GCGGATAA", "PBM E-score": 0.314}
{"sequence": "CCATCGGG", "PBM E-score": 0.259}
{"sequence": "ATGTGGGA", "PBM E-score": -0.101}
{"sequence": "AACAGTTC", "PBM E-score": -0.0219}
{"sequence": "ATATGATA", "PBM E-score": 0.0821}
{"sequence": "CCGGACTC", "PBM E-score": 0.43}
{"sequence": "GATTCGGA", "PBM E-score": 0.363}
{"sequence": "ACCTACAA", "PBM E-score": -0.178}
{"sequence": "CACGGAGA", "PBM E-score": 0.429}
{"sequence": "GATCTCAC", "PBM E-score": 0.0769}
{"sequence": "AAGGTCCG", "PBM E-score": 0.426}
{"sequence": "GGAGGTTA", "PBM E-score": 0.101}
{"sequence": "AGGAGGTC", "PBM E-score": -0.0814}
{"sequence": "AGTCTCCA", "PBM E-score": -0.312}
{"sequence": "CCTCAAAG", "PBM E-score": -0.271}
{"sequence": "ACGAACCA", "PBM E-score": -0.125}
{"sequence": "CGGAATAC", "PBM E-score": 0.423}
{"sequence": "ATATTCCA", "PBM E-score": 0.0484}
{"sequence": "ATTTCCTG", "PBM E-score": 0.0615}
{"sequence": "CTATCGGC", "PBM E-score": 0.239}
{"sequence": "TGGGAGAA", "PBM E-score": -0.208}
{"sequence": "ATCTCCGG", "PBM E-score": 0.493}
{"sequence": "ATGAGGAG", "PBM E-score": -0.132}
{"sequence": "CGTGCGGA", "PBM E-score": 0.279}
{"sequence": "ACCACGGA", "PBM E-score": 0.341}
{"sequence": "CATAGGAG", "PBM E-score": -0.136}
{"sequence": "ACCGGATA", "PBM E-score": 0.265}
{"sequence": "TAAGTGAA", "PBM E-score": -0.072}
{"sequence": "TATACCAA", "PBM E-score": -0.101}
{"sequence": "GCTCGGGA", "PBM E-score": 0.174}
{"sequence": "ATGCTGTA", "PBM E-score": -0.185}
{"sequence": "CTGAGAAG", "PBM E-score": -0.149}
{"sequence": "TTCGAAAA", "PBM E-score": 0.0013}
{"sequence": "GCCGGACA", "PBM E-score": 0.447}
{"sequence": "GCGGAACC", "PBM E-score": 0.254}
{"sequence": "CCCTAGCG", "PBM E-score": -0.352}
{"sequence": "CAGCTCCG", "PBM E-score": 0.426}
{"sequence": "GTCAACTA", "PBM E-score": -0.084}
{"sequence": "CCCGGAAG", "PBM E-score": 0.39}
{"sequence": "ACTGTTCA", "PBM E-score": -0.122}
{"sequence": "CGTGAATA", "PBM E-score": -0.00311}
{"sequence": "CCCTCCAG", "PBM E-score": -0.0892}
{"sequence": "GGCGCGGA", "PBM E-score": 0.352}
{"sequence": "CCCAGTCA", "PBM E-score": -0.242}
{"sequence": "TCCTCCAA", "PBM E-score": -0.245}
{"sequence": "AATTCGGC", "PBM E-score": 0.157}
{"sequence": "CATAGCCA", "PBM E-score": -0.115}
{"sequence": "ATTTTGGA", "PBM E-score": 0.168}
{"sequence": "ACCCGGTC", "PBM E-score": 0.202}
{"sequence": "CCGGGGAC", "PBM E-score": 0.242}
{"sequence": "AAACCCGA", "PBM E-score": 0.384}
{"sequence": "ATCGCCGC", "PBM E-score": 0.295}
{"sequence": "CCGGTAAG", "PBM E-score": 0.337}
